Laboratory results published in the supplement of paper PMC7156485.
A number with no mark means an inactive call.

system: HCC1569; test: H1.0 immunofluorescence intensity relative to DMSO (% of DMSO); higher = stronger H1.0 induction, active = 140 or more; settings: concentration: 10 µM; 24 h
Outline: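 After 24 h at 37 °C with compounds at 10 µM, in triplicate, HCC1569 and TDF cells were fixed with 3.7% formaldehyde. Immunostaining used a rabbit anti-H1.0 antibody and an AlexaFluor 647 secondary, with DAPI, and six fields per well were imaged at ×10. H1.0 nuclear intensity or cell number is presented as percent of the plate control, from the median of replicates, with HCC1569 values smoothed for positional effects.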
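Further: TDF is a line of transformed human dermal fibroblasts of mesenchymal origin.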

`CN(CCOc1ccc(CC2SC(=O)NC2=O)cc1)c1ccccn1.O=C(O)C=CC(=O)O` (stereo not given) [Rosiglitazone maleate] was tested. Which H1.0 immunofluorescence intensity did it give?
Its H1.0 immunofluorescence intensity is 101.

With `CC(C)C(CO)Nc1nc(Nc2ccc(C(=O)O)c(Cl)c2)c2ncn(C(C)C)c2n1` (stereo not given) as the compound, how does the H1.0 immunofluorescence intensity read?
The H1.0 immunofluorescence intensity was 115.

How did the H1.0 immunofluorescence intensity turn out when `CCCOC(=O)c1c(-c2ccccc2)nc(CC)c(C(=O)SCC)c1CCC` was run?
Its H1.0 immunofluorescence intensity is 96.3.

Which H1.0 immunofluorescence intensity does the source give for `CCN(CC)CCOC(=O)c1cc(Cl)c(N)cc1OC.Cl` [SDZ-205,557 hydrochloride] here?
Its H1.0 immunofluorescence intensity is 86.8.

With `CC(C)C[C@H](NC(=O)C(O)[C@H](N)Cc1ccc([N+](=O)[O-])cc1)C(=O)O.Cl` (stereo not given in full) as the compound, how does the H1.0 immunofluorescence intensity read?
The H1.0 immunofluorescence intensity was 93.9.

`CCCCCC=CCC=CCCCCCCCC(=O)O` [9(E),12(E)-Octadecadienoic acid] was tested. Which H1.0 immunofluorescence intensity did it give?
Its H1.0 immunofluorescence intensity is 108.

Which H1.0 immunofluorescence intensity does the source give for `O=C1Nc2cc(Br)ccc2C1=C1N=c2ccccc2=C1NO` [(2'Z,3'E)-6-Bromoindirubin-3'-oxime] here?
The H1.0 immunofluorescence intensity was 171 (active).

Which H1.0 immunofluorescence intensity does the source give for `CCCCCCC=CCCCCCCCCC(=O)O` [10(Z)-Heptadecenoic acid] here?
Its H1.0 immunofluorescence intensity is 102.

For `O=C(O)c1ccccc1Nc1cccc(OCc2ccc3ccccc3n2)c1`, which H1.0 immunofluorescence intensity is on record?
The H1.0 immunofluorescence intensity was 106.

`Cl.O[C@H](c1cc(C(F)(F)F)nc2c(C(F)(F)F)cccc12)[C@@H]1CCCCN1` was tested. Which H1.0 immunofluorescence intensity did it give?
The H1.0 immunofluorescence intensity was 170 (active).

For `CC(=O)SCC[N+](C)(C)C.[Cl-]` [Acetylthiocholine chloride], which H1.0 immunofluorescence intensity is on record?
The H1.0 immunofluorescence intensity was 92.5.

For `Oc1cc(O)c2c(c1)OC(c1ccc(O)c(O)c1)C(O)C2` (single isomer, unassigned; (+)) [(+)-Catechine], which H1.0 immunofluorescence intensity is on record?
The H1.0 immunofluorescence intensity was 88.4.

Which H1.0 immunofluorescence intensity does the source give for `CC1(NC2=NS(=O)(=O)c3sc(Cl)cc3N2)CC1` here?
Its H1.0 immunofluorescence intensity is 94.7.

`CCC=CCC=CCC=CCC=CC=CC(O)CCCC(=O)O` (racemic) was tested. Which H1.0 immunofluorescence intensity did it give?
Its H1.0 immunofluorescence intensity is 99.

With `Cl.Cn1ccc2cc3c(cc21)CCN3C(=O)Nc1cccnc1` as the compound, how does the H1.0 immunofluorescence intensity read?
Its H1.0 immunofluorescence intensity is 100.

How did the H1.0 immunofluorescence intensity turn out when `CCNC(=O)N1CCN(CCCC(c2ccc(F)cc2)c2ccc(F)cc2)CC1.Cl` [Amperozide hydrochloride] was run?
The H1.0 immunofluorescence intensity was 99.

How did the H1.0 immunofluorescence intensity turn out when `Cc1cn2cc(C(=O)N(C)CCO)cc(N[C@@H]3CCOc4cccc(C)c43)c2n1` was run?
The H1.0 immunofluorescence intensity was 106.

How did the H1.0 immunofluorescence intensity turn out when `COc1cc(Oc2ccnc3cc(OC)c(OC)cc23)ccc1NC(=O)NC(C)c1nccs1` (stereo not given) was run?
Its H1.0 immunofluorescence intensity is 124.

Which H1.0 immunofluorescence intensity does the source give for `N[C@@H](Cc1ccc(F)cc1)C(=O)O` [p-Fluoro-L-phenylalanine] here?
The H1.0 immunofluorescence intensity was 106.

With `NC(N)=NC(N)=Nc1ccccc1` [1-Phenylbiguanide] as the compound, how does the H1.0 immunofluorescence intensity read?
The H1.0 immunofluorescence intensity was 84.1.

For `COC(=O)C1C(O)CCC2CN3CCc4c([nH]c5ccccc45)C3CC21.Cl` (stereo not given), which H1.0 immunofluorescence intensity is on record?
Its H1.0 immunofluorescence intensity is 100.

Which H1.0 immunofluorescence intensity does the source give for `CC1CN(S(=O)(=O)c2cccc3cnccc23)CCN1.Cl.Cl` (stereo not given) here?
Its H1.0 immunofluorescence intensity is 81.1.

Which H1.0 immunofluorescence intensity does the source give for `CC(NC(=O)C(C#N)=Cc1ccc(O)c(O)c1)c1ccccc1` (stereo not given) [Tyrphostin AG 835] here?
The H1.0 immunofluorescence intensity was 114.

For `CCCCCC#CCC#CCC#CCC#CCCCC(=O)O`, which H1.0 immunofluorescence intensity is on record?
Its H1.0 immunofluorescence intensity is 101.

For `CC(C)CCNC(=O)C(CC(C)C)NC(=O)C1OC1C(=O)O` (stereo not given), which H1.0 immunofluorescence intensity is on record?
Its H1.0 immunofluorescence intensity is 92.5.

For `COc1ccccc1OCCNCC(O)COc1cccc2[nH]c3ccccc3c12` (stereo not given) [Carvedilol], which H1.0 immunofluorescence intensity is on record?
Its H1.0 immunofluorescence intensity is 106.

`CNC1C(O)C(NC)C2OC3(O)C(=O)CC(C)OC3OC2C1O` (stereo not given) [Spectinomycin] was tested. Which H1.0 immunofluorescence intensity did it give?
Its H1.0 immunofluorescence intensity is 87.

With `CC1OC(OCC2OC(Oc3c(-c4ccc(O)c(O)c4)oc4cc(O)cc(O)c4c3=O)C(O)C(O)C2O)C(O)C(O)C1O` (stereo not given) [Rutin] as the compound, how does the H1.0 immunofluorescence intensity read?
The H1.0 immunofluorescence intensity was 88.

With `CCCCCCC=CC=CCCCCCCCC(=O)O` [9(Z), 11(Z)-octadecadienoic acid] as the compound, how does the H1.0 immunofluorescence intensity read?
The H1.0 immunofluorescence intensity was 103.

`CN1C(=O)CC(C(=O)O)C1c1cccnc1` (stereo not drawn) [Trans-4-Cotininecarboxylic acid] was tested. Which H1.0 immunofluorescence intensity did it give?
Its H1.0 immunofluorescence intensity is 85.3.

Which H1.0 immunofluorescence intensity does the source give for `CN(C)CCCN1c2ccccc2Sc2ccccc21.Cl` [Promazine hydrochloride] here?
Its H1.0 immunofluorescence intensity is 110.

For `CC1=CC(=O)C2=C(C)CCC3C(C)C(=O)OC3C12` (stereo not given) [Leucomisine], which H1.0 immunofluorescence intensity is on record?
Its H1.0 immunofluorescence intensity is 95.6.

`CCCCCC=CCC=CC=CC(O)CC=CCCCC(=O)O` (stereo not given) was tested. Which H1.0 immunofluorescence intensity did it give?
The H1.0 immunofluorescence intensity was 95.8.

`CC(C)CC(NC(=O)C1OC1C(=O)O)C(=O)NCCCCN=C(N)N` (stereo not given) was tested. Which H1.0 immunofluorescence intensity did it give?
Its H1.0 immunofluorescence intensity is 97.3.

`CC(CN1c2ccccc2Sc2ccccc21)N(C)C.Cl` (stereo not given) was tested. Which H1.0 immunofluorescence intensity did it give?
Its H1.0 immunofluorescence intensity is 112.

With `Cl.Cl.Fc1ccc(C(c2ccc(F)cc2)N2CCN(CC=Cc3ccccc3)CC2)cc1` [Flunarizine dihydrochloride] as the compound, how does the H1.0 immunofluorescence intensity read?
The H1.0 immunofluorescence intensity was 97.3.

With `COc1nccc(-c2c(-c3ccc(F)cc3)ncn2C2CCNCC2)n1` as the compound, how does the H1.0 immunofluorescence intensity read?
Its H1.0 immunofluorescence intensity is 99.5.

For `CCCCCCCCCCCCCCCCCC(=O)OC(CC(=O)O)C[N+](C)(C)C.[Cl-]` (racemic) [DL-Stearoylcarnitine chloride], which H1.0 immunofluorescence intensity is on record?
The H1.0 immunofluorescence intensity was 114.

For `Cc1ccc(-c2ncc(Cl)cc2-c2ccc(S(C)(=O)=O)cc2)cn1` [Etoricoxib], which H1.0 immunofluorescence intensity is on record?
The H1.0 immunofluorescence intensity was 92.2.

With `O=C(NC(NC(=S)Nc1ccc(F)c([N+](=O)[O-])c1)C(Cl)(Cl)Cl)C(c1ccccc1)c1ccccc1` (stereo not given) as the compound, how does the H1.0 immunofluorescence intensity read?
The H1.0 immunofluorescence intensity was 190 (active).
